# Data: paper PMC9838217, “Structure of SALL4 zinc finger domain reveals link between AT-rich DNA binding and Okihiro syndrome”
# Residue numbers refer to the chain shown, from its start.
# Assays:
# Assay in all cases: HT-SELEX; high values mean tight binding
# Settings in all cases: protein: recombinant; vector His6-GST; dsDNA, one strand shown
# SALL4 ZFC4 WT (HT-SELEX) = molecular target: T1, SALL4 ZFC4 WT (HT-SELEX) (Mus musculus, UniProt Q8BX22 870-940)
# T1 sequence: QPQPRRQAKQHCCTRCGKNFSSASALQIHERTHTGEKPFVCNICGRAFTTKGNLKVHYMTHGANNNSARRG
# How it was run: (§1)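 Binding signal is defined as the fold change of each canonical k-mer's read fraction versus the initial random library. Selections used 1 µg of purified recombinant mouse SALL4 zinc finger cluster 4 (residues 870–940) with library DNA (1.5 µg first cycle, 200 ng later) in 100 µl of 10 mM Tris–HCl pH 7.5, 50 mM NaCl, poly(dI-dC) and DTT, for 10 min at room temperature, followed by Ni2+ bead capture, washing and PCR. Up to 6 such cycles were run in triplicate before MiSeq sequencing and 6-mer scanning.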
# [1] = molecular target: T2, SALL4 ZFC4 R900W (HT-SELEX) (Mus musculus, UniProt Q8BX22 870-940, R900W)
# T2 sequence: T1 sequence with R31W
# How it was run: as §1
# [2] = molecular target: T3, SALL4 ZFC4 G921D (HT-SELEX) (Mus musculus, UniProt Q8BX22 870-940, G921D)
# T3 sequence: T1 sequence with G52D
# How it was run: as §1
Sequence,binding signal (SALL4 ZFC4 WT (HT-SELEX)),binding signal [1],binding signal [2]
GACCCA,0.39 ± 0.0219 fold-change vs cycle 0,0.467 ± 0.00775 fold-change vs cycle 0,0.59 ± 0.0677 fold-change vs cycle 0
TAACAA,2.11 ± 0.116 fold-change vs cycle 0,2.02 ± 0.138 fold-change vs cycle 0,1.81 ± 0.153 fold-change vs cycle 0
TAGCCA,0.536 ± 0.0328 fold-change vs cycle 0,0.614 ± 0.0132 fold-change vs cycle 0,0.733 ± 0.0537 fold-change vs cycle 0
AAAGTA,1.92 ± 0.0856 fold-change vs cycle 0,1.98 ± 0.162 fold-change vs cycle 0,1.73 ± 0.169 fold-change vs cycle 0
CTTGGA,0.806 ± 0.0506 fold-change vs cycle 0,0.948 ± 0.0291 fold-change vs cycle 0,0.984 ± 0.0463 fold-change vs cycle 0
CCGAGA,0.385 ± 0.0394 fold-change vs cycle 0,0.459 ± 0.0241 fold-change vs cycle 0,0.548 ± 0.059 fold-change vs cycle 0
AGATAT,2.61 ± 0.24 fold-change vs cycle 0,2.08 ± 0.11 fold-change vs cycle 0,1.86 ± 0.213 fold-change vs cycle 0
AACGGA,0.714 ± 0.0406 fold-change vs cycle 0,0.846 ± 0.0545 fold-change vs cycle 0,0.859 ± 0.0492 fold-change vs cycle 0
CATATG,1.44 ± 0.156 fold-change vs cycle 0,1.37 ± 0.112 fold-change vs cycle 0,1.32 ± 0.0777 fold-change vs cycle 0
AGTCAA,1.21 ± 0.0262 fold-change vs cycle 0,1.409 ± 0.0091 fold-change vs cycle 0,1.34 ± 0.0532 fold-change vs cycle 0
TGCCAA,0.456 ± 0.0199 fold-change vs cycle 0,0.502 ± 0.00872 fold-change vs cycle 0,0.652 ± 0.0602 fold-change vs cycle 0
GGGAAC,0.517 ± 0.0146 fold-change vs cycle 0,0.591 ± 0.0347 fold-change vs cycle 0,0.653 ± 0.041 fold-change vs cycle 0
GAGTAC,0.903 ± 0.0224 fold-change vs cycle 0,0.992 ± 0.045 fold-change vs cycle 0,1.04 ± 0.0172 fold-change vs cycle 0
ATATTC,2.62 ± 0.255 fold-change vs cycle 0,1.95 ± 0.1 fold-change vs cycle 0,1.78 ± 0.19 fold-change vs cycle 0
ACTAGC,0.648 ± 0.0227 fold-change vs cycle 0,0.764 ± 0.0235 fold-change vs cycle 0,0.825 ± 0.0195 fold-change vs cycle 0
GGAGAA,0.849 ± 0.0319 fold-change vs cycle 0,0.985 ± 0.0471 fold-change vs cycle 0,0.959 ± 0.0602 fold-change vs cycle 0
AACCCC,0.459 ± 0.0283 fold-change vs cycle 0,0.547 ± 0.00959 fold-change vs cycle 0,0.617 ± 0.0497 fold-change vs cycle 0
AGTTGG,0.73 ± 0.0169 fold-change vs cycle 0,0.834 ± 0.0159 fold-change vs cycle 0,0.883 ± 0.0279 fold-change vs cycle 0
ACGTAC,0.714 ± 0.0363 fold-change vs cycle 0,0.825 ± 0.0331 fold-change vs cycle 0,0.862 ± 0.022 fold-change vs cycle 0
GAATGA,1.42 ± 0.0437 fold-change vs cycle 0,1.57 ± 0.0566 fold-change vs cycle 0,1.43 ± 0.0639 fold-change vs cycle 0
AGCAAA,0.996 ± 0.0354 fold-change vs cycle 0,1.04 ± 0.0692 fold-change vs cycle 0,1.07 ± 0.0335 fold-change vs cycle 0
ATTAAT,6.27 ± 0.662 fold-change vs cycle 0,2.77 ± 0.256 fold-change vs cycle 0,2.34 ± 0.327 fold-change vs cycle 0
GTCGAA,0.506 ± 0.0326 fold-change vs cycle 0,0.599 ± 0.0193 fold-change vs cycle 0,0.7 ± 0.0299 fold-change vs cycle 0
ATAACA,2.52 ± 0.194 fold-change vs cycle 0,2.06 ± 0.122 fold-change vs cycle 0,1.83 ± 0.192 fold-change vs cycle 0
CTCTAC,0.799 ± 0.0191 fold-change vs cycle 0,0.917 ± 0.016 fold-change vs cycle 0,0.954 ± 0.0195 fold-change vs cycle 0
AAGTTA,2.21 ± 0.185 fold-change vs cycle 0,2.17 ± 0.193 fold-change vs cycle 0,1.9 ± 0.254 fold-change vs cycle 0
GAAAGA,1.32 ± 0.0648 fold-change vs cycle 0,1.52 ± 0.0726 fold-change vs cycle 0,1.36 ± 0.0863 fold-change vs cycle 0
AGCCCT,0.343 ± 0.0204 fold-change vs cycle 0,0.423 ± 0.0426 fold-change vs cycle 0,0.56 ± 0.0891 fold-change vs cycle 0
GACACA,0.629 ± 0.04 fold-change vs cycle 0,0.754 ± 0.0153 fold-change vs cycle 0,0.837 ± 0.0392 fold-change vs cycle 0
GGATGA,0.897 ± 0.0305 fold-change vs cycle 0,1.01 ± 0.0334 fold-change vs cycle 0,1.02 ± 0.0224 fold-change vs cycle 0
